DT40 TDP1 no CPT: qHTS for Inhibitors of human tyrosyl-DNA phosphodiesterase 1 (TDP1): qHTS in cells in absence of CPT; DT40 Tdp1-/- hTDP1 cells, no CPT, ATP luminescence, 48 h; Potency, µM (highest dose often 46.2 µM), for inactives: at the top dose activity change, negative = growth inhibition, usual class: inhibitors; 15% of 420,000 active; AID 686978, 2013; further: potency means the concentration at half of the fitted maximal effect; on the % scale 0 is the no-effect control and ±100 the full control effect; nearly all actives have a fitted effect of over 55% in size
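Compound effects on proliferation are scored in DT40 Tdp1-/-;hTDP1 cells in the absence of CPT. ATP levels (CellTiter-Glo luminescence) are recorded after a ≥48 hr, 37 °C incubation.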
DRD3 agonist: qHTS of D3 Dopamine Receptor Agonist: qHTS; D(3) dopamine receptor (Homo sapiens), P35462; D3R DiscoveRx beta-arrestin cells, luminescence, 90 min; max activation, %; 0.58% of 410,000 active; AID 652048, 2013; in the data active means max activation above about 30%; further: 0% is about no effect
Target sequence (P35462 whole entry, looked up): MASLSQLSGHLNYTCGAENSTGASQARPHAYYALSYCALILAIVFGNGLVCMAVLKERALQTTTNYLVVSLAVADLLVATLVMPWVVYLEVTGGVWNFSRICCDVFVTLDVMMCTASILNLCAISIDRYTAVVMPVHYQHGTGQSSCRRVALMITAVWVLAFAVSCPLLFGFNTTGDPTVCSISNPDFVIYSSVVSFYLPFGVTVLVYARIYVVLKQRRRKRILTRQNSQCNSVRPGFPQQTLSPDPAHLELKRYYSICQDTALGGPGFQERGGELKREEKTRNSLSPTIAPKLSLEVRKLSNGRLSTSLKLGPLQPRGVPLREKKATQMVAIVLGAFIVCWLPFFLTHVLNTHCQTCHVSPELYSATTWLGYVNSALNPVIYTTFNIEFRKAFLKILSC
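Cells at 1500/well, incubated overnight, then treated with pinned compounds (dopamine as control) for 90 min at 37 degrees C. DiscoveRx reagent added for 30 - 60 minutes at room temperature; luminescence read.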
ClpP mod: qHTS Assay for Activators of ClpP; purified B. subtilis ClpP, FRET peptide cleavage, 20 min; AID 651965, 2013; 1.9% of 340,000 active; Potency, µM (highest dose often 57.5 µM), for the others: at the highest dose activity change, negative = active; active means well fitted falling curve with a large enough effect; inconclusive means small, poorly fitted or top-dose-only effect; inactive means no such curve, though single readings can be large or run the other way; further: potency means the concentration at half of the fitted maximal effect; the source files actives as falling curves though it sought activators and does not explain the sign; nearly all actives have a fitted effect of over 65% in size
Target sequence (P80244 whole entry, looked up): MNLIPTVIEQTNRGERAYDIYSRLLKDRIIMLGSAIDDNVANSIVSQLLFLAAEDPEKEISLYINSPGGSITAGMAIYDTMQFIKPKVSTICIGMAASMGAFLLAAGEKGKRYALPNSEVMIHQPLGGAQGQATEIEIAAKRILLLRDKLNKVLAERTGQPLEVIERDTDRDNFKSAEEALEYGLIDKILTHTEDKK
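FRET quenching reversal measured ClpP activation: 10 microg/mL B. subtilis ClpP at pH 8 with the FRET-FV decapeptide, read at 430 nm after 320 nm excitation. The 20-min minus 0-min signal was scaled between DMSO/no-enzyme wells and ADEP (5.8 microM final).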
D3 antag: qHTS of D3 Dopamine Receptor Antagonist: qHTS. D(3) dopamine receptor (Homo sapiens), P35462. D3R cells, DiscoveRx beta-arrestin luminescence, antagonist mode; active compounds read low. max response, negative = inhibition, %. 2.5% of 360,000 active; in the data active means max response below about -50%; inconclusive means no clear call, values can overlap the other calls; further: on the % scale 0 is the no-effect control and ±100 the full control effect
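Cells expressing the human receptor were seeded at 1500 cells/well, incubated overnight at 37 degrees C in 5% CO2, then exposed to library compounds with dopamine controls for 90 minutes at 37 degrees C before luminescent detection.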
IL1B secr inh: qHTS for Inhibitors of Inflammasome Signaling: IL-1-beta AlphaLISA Primary Screen. THP-1 LPS/ATP IL-1B secretion, AlphaLISA, 16 h; active compounds read low. activity change, % at 57.5 µM. 4.7% of 360,000 active; in the data active means activity change below about -50%; inconclusive means mostly about -30% to -49%; further: on the % scale 0 is the no-effect control and ±100 the full control effect
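THP-1 cells pretreated 1 hr with compounds (up to 57.5 uM final), then stimulated with LPS (250 ng/mL final) plus ATP (1.25 mM final); secreted IL-1B measured by AlphaLISA after 16 hr, decreased signal indicating inhibition.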
TDP1 cell CPT: qHTS for Inhibitors of human tyrosyl-DNA phosphodiesterase 1 (TDP1): qHTS in cells in presence of CPT. 12% of 420,000 active. chicken DT40 Tdp1-/-;hTDP1 cells + 20 nM CPT, ATP luminescence, 48 h. Potency, µM (doses to about 46.2 µM), inactives show at the highest dose activity change, negative = growth inhibition, usual class: inhibitors; further: potency means the concentration at half of the fitted maximal effect; on the % scale 0 is the no-effect control and ±100 the full control effect; nearly all actives have a fitted effect of over 55% in size
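Chicken DT40 Tdp1-/- cells complemented with human TDP1, 400 cells/well, exposed to compounds plus 20 nM camptothecin for at least 48 h at 37 C; viability read as ATP content by CellTiter-Glo luminescence.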
* hit, by the source's call; i = inactive; ? = inconclusive; · = no result shown. In the library only some 21% were active in any assay of this set; here they are far more common. Unless noted, the call rests on the fitted dose curve; in most records, active means well fitted inhibition curve with a large enough effect; inconclusive means small, poorly fitted or top-dose-only effect; inactive means flat fitted curve, though single readings scatter.

SMILES	DT40 TDP1 no CPT	DRD3 agonist	ClpP mod	D3 antag	IL1B secr inh	TDP1 cell CPT
Cn1c(=O)c2c(nc(Cl)n2CC(=O)N2CCCCC2)n(C)c1=O	-7%	3	·	-4	19	6%
CCOC(=O)C1(C)CCN1C(=O)c1ccccc1OC(F)(F)F (stereo not drawn)	-12%	-1	1%	-17	0	-17%
CCc1nc(C)c(-c2ccccc2)c(=O)[nH]1	-7%	-7	0%	-94*	0	-9%
N#Cc1ccccc1OCC(=O)OCC(=O)NC1CC1	15%	-2	1%	-21	0	-5%
COc1cc(C2OC(=O)c3ccccc3S2)cc(OC)c1OC (stereo not drawn)	-20%	-5	·	-14	4	1%
Cc1c(Cl)cccc1NC(=O)c1ccc2nc(C(C)C)oc2c1	12µM*	7	5%	·	·	?
Cc1cccc(NC(=O)CSCC(=O)N(C)CCOc2ccc(Cl)cc2)c1	?	3	-2%	9	?	-9%
Cc1ccc(N2CC(C(=O)OCC(=O)c3ccc([N+](=O)[O-])cc3)CC2=O)cc1 (stereo not drawn)	-3%	4	·	5	-74*	-20%
FC(F)(F)c1nnc2sc(-c3ccncc3)nn12	0%	0	0%	18	22	17%
Cc1cccc2c1-c1sc(C(=O)N3CCN(c4ccccc4)CC3)cc1CO2	16µM*	-4	-25%	·	·	8.2µM*
CC(=O)c1cccc(NC(=O)CSc2ccc(-c3sc(C)nc3C)nn2)c1	23µM*	-1	-1%	27	i	21µM*
COCCCn1c(-c2ccc(S(=O)(=O)N3CCOCC3)cc2)csc1=Nc1ccccc1	15µM*	4	-5%	43	0	18µM*
COc1ccccc1OCCn1cc(/C=N/NC(N)=S)c2ccccc21	29µM*	-1	-6%	-6	-2	?
COC(=O)COc1ccc(C(=O)Cn2c(NCCCO)nc3ccccc32)cc1	-7%	-26	0%	-29	-93*	-4%
CCC1CCCCN1S(=O)(=O)c1ccc(C(=O)N(CCCN(C)C)c2nc3cc4c(cc3s2)OCO4)cc1 (stereo not drawn)	?	-14	-1%	-27	-80*	16µM*
CC(=O)c1sc(N/N=C\c2cccc(Br)c2)nc1C	?	6	-4%	-10	-66*	?
COc1ccccc1N1CCN(C2CC(=O)N(c3ccc(F)cc3)C2=O)CC1 (stereo not drawn)	19%	-3	-3%	7	0	-3%
COCCCNC(=O)c1cc2c(=O)n(C)c3ccccc3c2n1C	?	-1	4%	8	-4	18µM*
Cc1ccc(NC(=O)COC(=O)CCc2c(C)nc3ncnn3c2C)cc1	4%	32*	·	-12	6	24%
C=CCN=c1scc(-c2ccco2)n1/N=C/c1ccc(O)c(O)c1O	5.8µM*	184*	·	47	-51*	10µM*
CCc1nc(NCCO)c(C#N)c2c1CSC(C)(C)C2	?	1	4%	52	17	?
COc1ccc(-c2cnc(C)o2)cc1S(=O)(=O)Nc1c(C)cc(C)cc1C	23µM*	9	-6%	·	·	16µM*
COc1cc(Cl)c(C)cc1Nc1c2c(nc3ccccc13)CCC2	1.5µM*	-14	-1%	·	·	2.1µM*
COc1cc2c(cc1NC(=O)c1cc(-c3ccccn3)nc3ccccc13)oc1ccccc12	21µM*	20	·	1	13	21µM*
CCOC(=O)C1CCN(C(=O)c2ccccc2NC(=O)c2ccc(Cl)cc2)CC1	23µM*	2	-2%	10	33	?
SMILES	DT40 TDP1 no CPT	DRD3 agonist	ClpP mod	D3 antag	IL1B secr inh	TDP1 cell CPT
COc1ccccc1NC(=O)C(C)Nc1ccc(C)c(Cl)c1 (stereo not drawn)	?	-2	-27%	3	-6	-15%
CCN(C(=O)CN1C(=O)NC(c2ccccc2)(c2ccc(C)c(C)c2)C1=O)C1CCS(=O)(=O)C1 (stereo not drawn)	?	-1	1%	1	-1	1%
O=C(NCc1ccncc1)c1nc(-c2ccc(C(F)(F)F)cc2)no1	8.2µM*	3	·	17	?	15µM*
COc1ccc(C2C(C(=O)c3cccs3)=C(O)C(=O)N2c2nnc(C)s2)cc1OC (stereo not drawn)	3%	2	-2%	-10	-1	-2%
N#CC(Cc1cccc(CC(C#N)(c2ccccc2)c2ccccc2)c1)(c1ccccc1)c1ccccc1	4.1µM*	-2	-2%	-14	5	3.3µM*
CC(=O)c1ccc2noc(-c3ccccc3)c2c1	-12%	11	·	10	?	-9%
COc1cc(-c2cc(=O)c3c(O)c(OC)c(OC)cc3o2)cc(OC)c1O	?	-1	3%	4	-19	16µM*
CC(OC(=O)CCc1ccccc1)C(=O)Nc1ncc(Cl)cc1Cl (stereo not drawn)	14%	2	-4%	5	2	9%
CCOC(=O)c1sc2nc(CC(=O)OC)nc(NCc3ccc(F)cc3)c2c1C	16µM*	-11	3.5µM*	18	-5	18µM*
CSc1ccccc1OCc1cc(C(=O)N(C)Cc2cnccn2)no1	11%	4	2%	-3	-12	-6%
O=S1(=O)N[C@@H](Cc2ccccc2)COc2cc(N3CCN(Cc4ccccc4F)CC3)ccc21	21µM*	-3	-21%	-2	-13	-30%
COc1ccc(CN2CCN(C(=O)Cn3nc(C(=O)O)c4ccccc4c3=O)CC2)cc1F	-6%	8	-3%	-9	-14	-2%
CSc1ccc(CC2C(=O)Nc3ccccc32)cc1 (stereo not drawn)	21µM*	-6	0%	·	·	?
CCOC(=O)N1CCN(C(=O)/C=C/c2ccc(OC)cc2)CC1	3%	3	-1%	3	-3	-5%
COc1ccc(NC(=O)C[C@H]2C(=O)N(CCc3ccccc3)C[C@@H]2c2ccc(OC)cc2)cc1	?	-9	-3%	0	2	?
